Compounds with a hit are over-represented: about 3% of the library has one in this group of screens.
TRAIL sens C8: viability loss with TRAIL in NB7+C8 cells, primary screen, TRAIL sensitizer project, cell-based, ATPlite luminescence. inhibition (viability loss, TRAIL sensitization), % at 10 µM. 1% of 360,000 active;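 active = compounds causing at least 50% loss of cell viability in the single-dose screen, relative to plate controls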
SENP8 block-1: human SENP8 protease inhibitors, primary screen, biochemical, fluorescence, Nedd8 protein substrate, uHTS; AID 602440, 2012; 0.64% of 360,000 active; inhibition, % at 20 µM; recombinant SENP8; Sentrin-specific protease 8 (Homo sapiens), Q96LD8; in the data active = inhibition mostly above about 40%, no sharp cut-off; inactive = mostly below about 27%
SENP7 block: SENP7 protease inhibitors, primary screen, biochemical, luminescence, uHTS; Sentrin-specific protease 7 (Homo sapiens), Q9BQF6; recombinant SENP7, Z-RLRGG-aminoluciferin luminescence, 40 min; inhibition, % at 5 µM; 1.5% of 330,000 active; AID 434973, 2010;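 active = inhibition above about 50% at the single test dose, limit read from the data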;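 note: plate controls were DMSO with enzyme for no effect and no enzyme buffer wells for full effect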
PPC-1+TRAIL kill: compounds killing PPC-1 cancer cells with TRAIL present, primary screen, TRAIL potentiator project, ATPLite luminescence, uHTS; PPC-1 cells + TRAIL, ATPLite viability luminescence; cell killing (% activity), % at 4 µM or 5 µM; 0.41% of 220,000 active;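 active = cell killing above 50% in the first pass at 4 µM, then a duplicate retest at 5 µM averaging 50% or more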;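 note: plate controls were cells with TRAIL plus DMSO for no effect and medium-only wells lacking cells for full effect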
SENP8 block-2: SENP8 protease inhibitors, primary screen, biochemical, luminescence; inhibition, % at 10 µM; AID 2540, 2010; purified SENP8, Z-RLRGG-aminoluciferin cleavage; 1.2% of 330,000 active; in the data active = inhibition above about 50%
SENP6 block: SENP6 protease inhibitors, primary screen, biochemical, luminescence, uHTS | Sentrin-specific protease 6 (Homo sapiens), Q9GZR1 | Recombinant SENP6 catalytic domain, aminoluciferin luminescence | inhibition, % at 10 µM | 1.8% of 330,000 active;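 active = inhibition above about 50% at the single tested dose, limit read from the data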;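 note: plate controls were DMSO wells with enzyme for no effect and DMSO wells lacking enzyme for full effect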
Target sequence (Q9GZR1 628-1112 limits assumed): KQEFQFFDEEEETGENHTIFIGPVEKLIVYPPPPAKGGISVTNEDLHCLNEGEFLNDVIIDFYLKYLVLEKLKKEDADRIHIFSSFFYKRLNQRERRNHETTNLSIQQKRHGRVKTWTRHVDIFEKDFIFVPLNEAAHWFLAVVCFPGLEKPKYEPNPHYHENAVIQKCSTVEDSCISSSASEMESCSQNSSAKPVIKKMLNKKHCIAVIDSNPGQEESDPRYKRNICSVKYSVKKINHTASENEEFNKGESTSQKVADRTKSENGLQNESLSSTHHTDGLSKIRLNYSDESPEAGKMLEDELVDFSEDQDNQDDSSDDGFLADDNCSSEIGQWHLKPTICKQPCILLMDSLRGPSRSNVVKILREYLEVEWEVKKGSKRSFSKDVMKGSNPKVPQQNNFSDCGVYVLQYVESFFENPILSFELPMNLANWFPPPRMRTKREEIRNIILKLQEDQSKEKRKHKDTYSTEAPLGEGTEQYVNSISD
SENP8 conf-1: SENP8 protease inhibitors, retest, confirmation, biochemical, luminescence, single concentration; shares compounds with SENP7 block; Recombinant SENP8, Z-RLRGG-aminoluciferin luminescence, 60 min; inhibition, % at 12.5 µM; 40% of 6,200 active;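 active = mean inhibition across replicates above about 50%, limit read from the data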
SENP6 confirm: SENP6 protease inhibitors, confirmation, biochemical, luminescence, single concentration; shares compounds with SENP7 block; recombinant SENP6, Z-RLRGG-aminoluciferin luminescence; inhibition, % at 12.5 µM; 58% of 6,200 active; AID 488915, 2010
SENP7 conf: SENP7 protease inhibitors, retest, confirmation, biochemical, luminescence, single concentration; AID 488917, 2010; inhibition, % at 12.5 µM; recombinant SENP7, Z-RLRGG-aminoluciferin luminescence, 40 min; 69% of 6,200 active; shares compounds with SENP7 block
Casp3 SENP sel: caspase-3 protease inhibitors, confirmation, selectivity assay for SENP inhibitor project, biochemical, single concentration; inhibition, % at 12.5 µM; purified caspase-3, Z-DEVD-aminoluciferin luminescence, 60 min; shares compounds with SENP7 block; 60% of 6,200 active;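 active = mean inhibition above about 50%, limit read from the data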;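 note: plate controls were enzyme with DMSO for no effect and wells without caspase-3 for full effect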
Target sequence (P42574 28-227 limits assumed): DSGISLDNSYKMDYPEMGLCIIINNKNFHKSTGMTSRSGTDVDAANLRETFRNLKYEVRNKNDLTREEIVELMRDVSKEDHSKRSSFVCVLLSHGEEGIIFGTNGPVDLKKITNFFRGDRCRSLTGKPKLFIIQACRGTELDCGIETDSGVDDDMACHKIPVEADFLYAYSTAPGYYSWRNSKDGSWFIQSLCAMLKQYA
SENP luc ctr: counter-screen for SENP inhibitors: luminescence interference; inhibition, % at 12.5 µM; shares compounds with SENP7 block; AID 488919; 39% of 6,200 active; Pre-incubated SENP8/Z-RLRGG-aminoluciferin, luciferase luminescence interference;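 active = mean inhibition above about 50% when retested at one dose, limit read from the data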;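 note: plate controls were DMSO wells with completed reaction for no effect and substrate without enzyme for full effect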
SENP8 conf-2: human SENP8 protease inhibitors, confirmation, biochemical, Nedd8 protein substrate, single concentration. shares compounds with SENP8 block-1. purified SENP8, Nedd8-AMC/pro-Nedd8 cleavage fluorescence, 30 min. inhibition, % at 25 µM. 15% of 1,400 active; in the data active = inhibition mostly above about 39%, no sharp cut-off; inactive = mostly below about 34%
Numbers without * were called inactive; · = no result given.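 Rule for the calls, unless noted: active = mean inhibition above about 50% in the one-dose retest (limit read from the data); inactive = the rest.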

SMILES	TRAIL sens C8	SENP8 block-1	SENP7 block	PPC-1+TRAIL kill	SENP8 block-2	SENP6 block	SENP8 conf-1	SENP6 confirm	SENP7 conf	Casp3 SENP sel	SENP luc ctr	SENP8 conf-2
CN(C)c1ccc(N/C=C/C(=O)c2ccco2)cc1	61.5*	45.0*	95.5*	25.4	90.3*	96.0*	1.3	94.1*	100.6*	95.2*	31.1	12.8
Cc1ccc(S(=O)(=O)N2CCN(C(=O)COC(=O)COc3ccccc3)CC2)cc1	-4.6	5.4	-4.5	10.8	-8.6	-1.7	·	·	·	·	·	·
COc1cc(O)c(CC=C(C)C)c(O)c1C(=O)CCc1ccc(O)cc1	6.5	54.2*	12.3	-5.7	69.6*	77.4*	41.4	77.2*	82.9*	-2.1	3.9	19.0
CCCCC(=O)N(C)c1c(CC)nc2c(OCC(=O)c3ccc(Cl)cc3Cl)cccn12	0.9	-251.9	·	·	·	·	·	·	·	·	·	·
O=C(NNc1cc(N2CCOCC2)nc(N2CCOCC2)n1)c1ccc([N+](=O)[O-])cc1	-3.8	70.0*	52.2*	1.2	46.9	82.8*	19.1	56.1*	35.1	4.4	-1.3	44.3*
CCn1c(C)cc(C=C2C(=O)c3ccccc3C2=O)c1C	48.9	13.8	·	8.6	·	·	·	·	·	·	·	·
Cc1ccc(C2=NS(=O)(=O)N(C)C(C(=O)NCc3ccccn3)=C2)cc1	-21.0	-59.1	-1.4	·	0.5	-1.7	·	·	·	·	·	·
COc1ccc(-c2cc(=O)n(-c3ccc([N+](=O)[O-])cc3)[nH]2)cc1	-17.8	86.9*	47.8	-12.8	79.3*	92.0*	11.1	28.9	40.9	-3.3	7.8	24.5
NC(CCc1ccccc1)c1csc(NC(=O)NCCc2ccccc2)n1 (centres undefined)	27.0	11.0	·	·	·	·	·	·	·	·	·	·
COC(=O)c1ccc(NC(=O)C(=O)c2cccn2C)cc1	61.7*	30.1*	95.4*	17.9	93.1*	94.6*	94.5*	97.1*	102.3*	97.4*	80.1*	16.2
CCC(=O)Nc1nc2ccc([N+](=O)[O-])cc2s1	15.8	20.9	2.1	24.2	-11.2	7.2	·	·	·	·	·	·
CSc1nnc(-c2ccccc2N=Cc2c(C)[nH]n(-c3ccc4ccccc4c3)c2=O)c(=O)[nH]1	47.4	40.7*	16.5	46.2	53.4*	77.8*	46.8	62.6*	33.6	66.6*	67.5*	14.9
COc1ccccc1/C=C/C=N/NC(=O)c1cc(-c2ccc(C)o2)[nH]n1	17.2	-93.3	-2.2	14.5	-5.4	-18.2	·	·	·	·	·	·
COc1ccc(-c2ccccc2)cc1NC(=O)[C@@H]1O[C@H](CO)[C@H](O)[C@H](O)[C@H]1O	-11.4	31.8	·	·	·	·	·	·	·	·	·	·
Cc1cc(Cl)ccc1OCC(=O)N/N=C/c1ccncc1	-0.9	12.1	5.1	·	-5.5	6.5	·	·	·	·	·	·
COc1ccc(S(=O)(=O)Oc2ccc3cccc(N)c3c2)cc1	4.6	56.5*	46.8	·	83.8*	86.1*	-0.2	14.9	12.1	5.6	-3.0	32.8
COc1ccc(/C=N/NC(=O)c2nn(-c3ccccc3)c(=O)c3c(N)scc23)cc1	-8.0	73.8*	11.9	-12.4	18.5	52.3*	23.8	67.5*	20.9	61.2*	2.9	82.9*
O=C(CSc1nnc(SCc2ccccc2)s1)N/N=C/c1c(Cl)cccc1Cl	-4.9	20.5	-4.3	26.0	-16.0	-15.1	·	·	·	·	·	·
CCOc1ccc2nc(NC(=O)c3cnc(C)cn3)sc2c1	25.5	7.9	-4.6	20.2	-5.7	-25.2	·	·	·	·	·	·
Nc1ccc(N2CCOCC2)c2nonc12	2.6	69.3*	29.5	11.2	3.9	59.6*	12.8	28.5	4.9	-2.6	-2.4	78.4*
Nc1nnc2c(n1)CCCC2	-15.8	87.8*	36.4	-1.8	49.5	56.2*	6.2	60.7*	35.5	19.0	-5.9	62.9*
CCCS(=O)(=O)NC(=O)C1(C)CCCN(C(=O)C(C)(C)Oc2ccc(Cl)cc2)C1 (centres undefined)	1.1	19.4	·	·	·	·	·	·	·	·	·	·
O=[N+]([O-])c1nn(-c2ccc3c(c2)OCCO3)n(O)c1=NCc1ccc(F)cc1Cl	7.4	51.7*	64.5*	7.9	10.6	50.3*	4.6	20.3	28.2	9.5	6.5	21.1
COCCNC(=O)C1(C)CCN(Cc2csc(-c3ccc(Cl)cc3)n2)C1 (centres undefined)	-0.2	32.4	·	·	·	·	·	·	·	·	·	·
O=C(Cn1nnc2ccccc2c1=O)Nc1cccc(S(=O)(=O)N2CCOCC2)c1	-7.5	-57.1	4.2	31.7	0.0	13.5	·	·	·	·	·	·
O=C(CNc1ccc2c(c1)OCO2)N/N=C\c1ccccc1Cl	0.3	61.4*	5.7	24.0	2.9	6.9	·	·	·	·	·	14.7
O=C(c1ccc([N+](=O)[O-])o1)N1CCc2ccccc21	0.4	48.2*	46.0	·	32.9	52.5*	26.7	52.1*	41.0	59.3*	17.3	25.3
COc1ccc(/C=N/NC(=O)c2nn(-c3ccc(Cl)cc3)c(=O)c3c(N)scc23)cc1	-3.8	48.9*	14.7	-12.7	18.4	60.7*	-1.3	45.8	-0.5	27.6	-2.0	61.1*
COc1cccc(C(=O)Nc2cccc(NC(=O)c3ccccc3Cl)c2)c1	6.9	1.1	0.1	·	3.5	24.0	·	·	·	·	·	·
O=S(=O)(c1ccc(Cl)nc1)N1CCCC1	-23.4	2.5	10.6	·	2.3	-4.1	·	·	·	·	·	·
